Structures are written as SMILES. The campaign covered roughly 310,000 compounds. About 14,000 (4.5%) showed an effect of 50% or more. Effects have a minus sign here. Only a selection was taken, and strong results are over-represented in it overall.
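Also: peak tail current of the secondary pulse compared with the same well before compound.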

The target in this assay is human ether-à-go-go-related gene (hERG) potassium channel (human, UniProt Q12809). Description: primary screen, population patch clamp on CHO cells stably expressing hERG; higher = less effect of the substance.
human ether-à-go-go-related gene (hERG) potassium channel, sequence (Q12809 whole entry, looked up): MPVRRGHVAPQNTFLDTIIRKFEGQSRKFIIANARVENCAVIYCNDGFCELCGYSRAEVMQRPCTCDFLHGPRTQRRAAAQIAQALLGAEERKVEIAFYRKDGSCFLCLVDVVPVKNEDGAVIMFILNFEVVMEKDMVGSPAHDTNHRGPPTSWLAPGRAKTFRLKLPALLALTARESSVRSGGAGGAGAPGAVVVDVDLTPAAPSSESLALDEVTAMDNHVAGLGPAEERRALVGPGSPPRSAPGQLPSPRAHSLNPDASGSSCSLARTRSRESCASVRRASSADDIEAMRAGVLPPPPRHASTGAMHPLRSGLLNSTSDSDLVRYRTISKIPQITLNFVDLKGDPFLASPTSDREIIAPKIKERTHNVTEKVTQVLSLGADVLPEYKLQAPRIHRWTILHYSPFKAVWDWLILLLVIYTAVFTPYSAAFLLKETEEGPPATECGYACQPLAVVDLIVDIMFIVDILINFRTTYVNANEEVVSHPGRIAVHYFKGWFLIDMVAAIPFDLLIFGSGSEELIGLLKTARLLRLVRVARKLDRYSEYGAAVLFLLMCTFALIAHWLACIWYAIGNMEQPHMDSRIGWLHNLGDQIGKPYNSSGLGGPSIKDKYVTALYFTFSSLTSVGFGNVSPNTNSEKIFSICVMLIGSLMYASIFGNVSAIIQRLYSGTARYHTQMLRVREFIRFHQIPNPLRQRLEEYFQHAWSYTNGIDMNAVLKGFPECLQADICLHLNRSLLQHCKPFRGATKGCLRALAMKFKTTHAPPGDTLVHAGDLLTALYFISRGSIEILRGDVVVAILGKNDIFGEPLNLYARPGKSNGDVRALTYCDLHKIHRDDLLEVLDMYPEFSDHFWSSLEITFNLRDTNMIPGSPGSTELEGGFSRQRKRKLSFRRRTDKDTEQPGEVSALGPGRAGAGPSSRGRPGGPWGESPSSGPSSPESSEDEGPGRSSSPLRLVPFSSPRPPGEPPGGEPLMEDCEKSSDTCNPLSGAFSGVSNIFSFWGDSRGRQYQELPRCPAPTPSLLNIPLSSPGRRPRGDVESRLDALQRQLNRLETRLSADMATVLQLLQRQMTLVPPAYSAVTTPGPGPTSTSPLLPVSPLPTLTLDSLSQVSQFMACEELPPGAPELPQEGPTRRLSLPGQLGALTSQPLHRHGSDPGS
In the case of `O=C(CCN1CCN(c2ccccc2F)CC1)Nc1ccc2c(c1)OCO2`, the “hERG current change (%, negative = inhibition) at 10uM” value was -27.6%.

For `O=CN1CCN(C(=O)c2ccc([N+](=O)[O-])cc2)CC1`, the “hERG current change (%, negative = inhibition) at 10uM” value was -22.3%.

In the case of `Cc1noc(C)c1COc1ccc(C(=O)N2CCN(c3ccccc3F)CC2)cc1`, the “hERG current change (%, negative = inhibition) at 10uM” value is recorded as -55%.

As to `CCN1C(=O)[C@H]2[C@@H](c3ccc(C)cc3)N3C(=O)N(c4ccc(C(F)(F)F)cc4)C(=O)[C@@]3(CC(C)C)[C@H]2C1=O`, the “hERG current change (%, negative = inhibition) at 10uM” value is 14.6%.

On to `Cc1ccc(OCC(=O)NC2CCCC2)c(C)c1`, for which the “hERG current change (%, negative = inhibition) at 10uM” value is recorded as 2.93%.

On to `CCn1c(SCC(=O)Nc2ccc(OCc3ccccc3)cc2)nnc1-c1ccco1`, for which the “hERG current change (%, negative = inhibition) at 10uM” value is reported as -0.171%.

Regarding `O=C(Nc1nc2ccccc2n1Cc1ccccc1)c1ccco1`, the “hERG current change (%, negative = inhibition) at 10uM” value came out at 20.2%.

With `CCC(=O)Nc1sc2c(c1C(N)=O)CCN(C(C)=O)C2`, the “hERG current change (%, negative = inhibition) at 10uM” value was 10.7%.

`O=C(O)C(=O)O.c1ccc(COc2ccc(OCCCN3CCCCC3)cc2)cc1`: the “hERG current change (%, negative = inhibition) at 10uM” value is reported as -78.3%.

With `COc1cc2c(cc1OC)C(C)N(C(=O)C(NC(=O)c1ccccc1)C(C)C)CC2` (stereo not drawn), the “hERG current change (%, negative = inhibition) at 10uM” value is reported as 7.1%.

Turning to `O=C(O)CCCC(=O)N1N=C(c2c(-c3ccccc3)c3cc(Cl)ccc3[nH]c2=O)CC1c1cccs1` (stereo not drawn), the “hERG current change (%, negative = inhibition) at 10uM” value is listed as 23.2%.

As to `Cc1ccc(-c2nnc(N3CCCCC3)c3ccccc23)cc1`, the “hERG current change (%, negative = inhibition) at 10uM” value is -11.2%.

With `CC1=NOC(=O)/C1=C\c1ccc(-c2cccc(Cl)c2)o1`, the “hERG current change (%, negative = inhibition) at 10uM” value is 10.4%.

Turning to `Cc1ccc(C)c(NC(=O)CSc2nnc(CCNC(=O)OC(C)(C)C)o2)c1`, the “hERG current change (%, negative = inhibition) at 10uM” value is -12.3%.

As to `Cc1cccc(C)c1NC(=O)CN(C)C(=O)c1cc(S(=O)(=O)N2CCOCC2)ccc1N1CCCC1`, the “hERG current change (%, negative = inhibition) at 10uM” value was -3.99%.

`O=C(NCCc1c[nH]c2ccccc12)c1ccc(Cl)cc1`: the “hERG current change (%, negative = inhibition) at 10uM” value is listed as -12.7%.

Consider `COc1ccc(C(=O)Nc2ccc(NC(C)=O)cc2)cc1S(=O)(=O)N1CCCCC1C` (stereo not drawn), for which the “hERG current change (%, negative = inhibition) at 10uM” value was 1.47%.

Take `CN(C)S(=O)(=O)c1cccc(NC(=O)c2cc3ccccc3o2)c1`: the “hERG current change (%, negative = inhibition) at 10uM” value amounted to -13.7%.

On to `C=C(C)COc1ccc(-c2[nH]ncc2-c2ccc(OC)c(OC)c2)c(O)c1`, for which the “hERG current change (%, negative = inhibition) at 10uM” value was -0.891%.

As to `CCOC(=O)c1c(CN2CCOCC2)n(-c2ccccc2)c2cc(Br)c(OC)cc12`, the “hERG current change (%, negative = inhibition) at 10uM” value is 3.27%.

Turning to `CCN(CC)CCN(CC)Cc1ccccc1Br`, the “hERG current change (%, negative = inhibition) at 10uM” value was found to be -19.8%.

In the case of `O=C(c1ccncc1)N1CCN(C(=O)c2cccs2)CC1`, the “hERG current change (%, negative = inhibition) at 10uM” value is listed as 6.46%.

`CCCCn1c(=S)[nH]c2ccccc2c1=O`: the “hERG current change (%, negative = inhibition) at 10uM” value is reported as 13.7%.

On to `CN1CCN(S(=O)(=O)c2cccc(C(=O)N(C)Cc3cccs3)c2)CC1`, for which the “hERG current change (%, negative = inhibition) at 10uM” value was -7.83%.

Take `CSCCC(NC(=O)c1ccc(Cl)cc1Cl)C(=O)NCc1ccccn1` (stereo not drawn): the “hERG current change (%, negative = inhibition) at 10uM” value is recorded as -8.59%.

Take `COC(=O)C1=C(c2c(C)noc2C)C[C@@H]2CC[C@H]1N2C(=O)NCc1ccco1`: the “hERG current change (%, negative = inhibition) at 10uM” value was 19%.

As to `CCCCN(C)CCCNC(=O)c1cc(-c2cccs2)nc2ccccc12`, the “hERG current change (%, negative = inhibition) at 10uM” value is on record as -85.6%.

Regarding `CCCc1c(O)nc(SCCN(CC)CC)n(C(=O)c2ccccc2)c1=O.Cl`, the “hERG current change (%, negative = inhibition) at 10uM” value was -58%.

Take `CCn1cc(C(=O)O)c(=O)c2cnc(N3CCN(C(=S)Nc4ccccc4)CC3)nc21`: the “hERG current change (%, negative = inhibition) at 10uM” value is given as 2.24%.

For the compound `Brc1ccc(-c2c(-c3ccsc3)sc3ccccc23)cn1`, the “hERG current change (%, negative = inhibition) at 10uM” value worked out at 14.1%.

On to `CCOc1ccc(Nc2nc(N)nc(CSC(=S)N3CCN(c4ccccc4)CC3)n2)cc1`, for which the “hERG current change (%, negative = inhibition) at 10uM” value is 17.2%.

As to `CN1CCC(OC(=O)c2cccc(F)c2)CC1.Cl`, the “hERG current change (%, negative = inhibition) at 10uM” value is -0.186%.

With `COC(=O)c1cn(C(=O)c2ccccc2F)nc1N`, the “hERG current change (%, negative = inhibition) at 10uM” value is recorded as -5.96%.

In the case of `COC(C(=O)N/N=C(\C)c1ccc(C(C)(C)C)cc1)c1ccccc1` (stereo not drawn), the “hERG current change (%, negative = inhibition) at 10uM” value was 13.1%.

On to `O=C(Nc1ccc2c(c1)OCCO2)C1CCN(C(=O)c2ccccc2)CC1`, for which the “hERG current change (%, negative = inhibition) at 10uM” value is 5.84%.

As for `Cc1csc2nc(CSc3ccc(Cl)cc3)cn12`, the “hERG current change (%, negative = inhibition) at 10uM” value is -27.3%.

As to `CC(CCN1CCN(CCO)CC1)c1ccccc1` (stereo not drawn), the “hERG current change (%, negative = inhibition) at 10uM” value is on record as 9.32%.

Take `Cc1ccc2c(c1)N(Cc1cccc(C#N)c1)C=NS2(=O)=O`: the “hERG current change (%, negative = inhibition) at 10uM” value stood at 9.38%.

As to `COc1ccc(N2CCN(CC(=O)c3ccc(Cl)cc3)CC2)cc1`, the “hERG current change (%, negative = inhibition) at 10uM” value was determined as 10.5%.

On to `O=C(CNc1cccc(C(F)(F)F)c1)Nc1cccc(S(=O)(=O)N2CCCC2)c1`, for which the “hERG current change (%, negative = inhibition) at 10uM” value is recorded as -6.44%.

Take `Cc1ccc(/C=N/N2CCN(Cc3cccc4ccccc34)CC2)s1`: the “hERG current change (%, negative = inhibition) at 10uM” value amounted to -3.05%.

For `Cc1ccc(CN2CCCC(C(=O)c3ccc4c(c3)OCO4)C2)cc1C` (stereo not drawn), the “hERG current change (%, negative = inhibition) at 10uM” value is on record as -64.6%.

For `O=C(NCCCC1CCCC1)C1CCC(=O)N(Cc2cccc(F)c2)C1` (stereo not drawn), the “hERG current change (%, negative = inhibition) at 10uM” value is -15.2%.

In the case of `Cc1ccc2nc3c(cc(C(=O)NCc4ccco4)c(=N)n3Cc3ccco3)c(=O)n2c1`, the “hERG current change (%, negative = inhibition) at 10uM” value is listed as -77%.

Regarding `CC1CCN(CC(=O)N2CCCc3c2c(=O)oc2ccc(OCc4ccccc4)cc32)CC1`, the “hERG current change (%, negative = inhibition) at 10uM” value is given as -10.5%.

Turning to `CC(C)(C)C1CCC(C(=O)Nc2nccs2)CC1` (stereo not drawn), the “hERG current change (%, negative = inhibition) at 10uM” value is 9.99%.

Regarding `O=C(CCc1nnc(-c2ccsc2)o1)NCc1ccccc1OC(F)(F)F`, the “hERG current change (%, negative = inhibition) at 10uM” value turned out to be 3.76%.

For the compound `COc1ccc(S(=O)(=O)NCC2CCCN(CC(C)(C)C)C2)cc1` (stereo not drawn), the “hERG current change (%, negative = inhibition) at 10uM” value was 14.9%.

For `CCn1c(=O)c2sccc2n2c(CCCC(=O)NC3CCN(Cc4ccccc4)CC3)nnc12`, the “hERG current change (%, negative = inhibition) at 10uM” value is -6.43%.

In the case of `CCCCN(CCCC)c1nc(-c2ccncc2)nc2ccccc12`, the “hERG current change (%, negative = inhibition) at 10uM” value is -0.281%.

Consider `COc1ccc(C(CC(=O)NCc2ccco2)c2ccc(F)cc2)cc1` (stereo not drawn), for which the “hERG current change (%, negative = inhibition) at 10uM” value is -22.4%.

On to `O=C(C1=C[C@@H](c2coc3ccccc3c2=O)C[C@@H](OCc2ccc(CO)cc2)O1)N1CCCCCCC1`, for which the “hERG current change (%, negative = inhibition) at 10uM” value is given as -66.5%.

For `Cc1ccc(N2C(=O)c3ccccc3C2(O)c2ncc[nH]2)cc1` (stereo not drawn), the “hERG current change (%, negative = inhibition) at 10uM” value is 15%.

With `Cn1c(CN2CCCC2)nc2cc(NC(=O)c3ccc(Cl)cc3)ccc21`, the “hERG current change (%, negative = inhibition) at 10uM” value is recorded as -82%.

In the case of `O=[N+]([O-])c1ccc(Oc2ccc(/C=N/O)cc2)nc1`, the “hERG current change (%, negative = inhibition) at 10uM” value is on record as 0.3%.

Consider `Cc1ccccc1Nc1ncnc2c1cnn2C`, for which the “hERG current change (%, negative = inhibition) at 10uM” value stood at 4.92%.

For the compound `Cc1ccc(NC(=O)C2CCCN(c3ncnc4c3nc3n4CCCCC3)C2)nc1` (stereo not drawn), the “hERG current change (%, negative = inhibition) at 10uM” value is given as -62.5%.

The record behind these values is publication PMC4336329 (PLoS ONE, 2015).
